Screen size: about 320,000 compounds; about 2,100 (0.66%) were called active. About 53% were inconclusive and are not listed. Calls come from the whole dose curve; as a rule, active = well fitted inhibition curve with a large enough effect in the signal ratio, with a control signal flat (not every such curve was filed as active); inconclusive = small, poorly fitted or top-dose-only effect, or effect the other way, or a change in a side signal; inactive = flat fitted curve, though single readings scatter; the % refers to the signal ratio. For the sample, actives were picked, then their nearest neighbours and some compounds at random.
Assay: qHTS Assay for Lipid Storage Modulators in Drosophila S3 Cells;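 for cell number change: cells counted by Cell Tracker Red CMTPX staining in the red channel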
Conditions: BODIPY lipid droplet fluorescence, 18-24 h, cells fed with added oleic acid; cell number change: measured here: cell count max response; series mostly up to 46.1 µM
Outline: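 Drosophila S3 cells got compounds at several concentrations plus oleic acid (400 uM solution). Laser-scanning cytometry with 488 nm excitation read lipid droplets at 500-530 nm and cells at 575-640 nm. Percent activity was relative to 20 uM Triacsin C.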
Potency is the fitted concentration of half-maximal effect.

Compound	Potency	cell number change	outcome
FC(F)(F)c1cccc(NC(=S)NC2CCCC2)c1	18.4 µM (active)	-29.3%	–
CCc1nc2ccc(C(=O)NCc3ccc(C)o3)cc2nc1CC	inactive	-3.07%	–
COc1ccc([C@@H]2[C@@H]3C(=O)N(C(C)(C)C)C(=O)[C@@H]3[C@]3(CC(C)C)C(=O)N(c4ccc(C(F)(F)F)cc4)C(=O)N23)cc1	20.6 µM (active)	18.1%	–
COc1cc(C(=O)Nc2ccc3c(c2)C(=O)N(CCC(=O)O)C3=O)cc(OC)c1OC	inactive	1.68%	–
CCC(Sc1ccc(C(=O)O)cc1)C(=O)O (configuration not stated)	inactive	22.4%	–
CC1CCC(NCCNC(=O)c2ccco2)CC1 (configuration not stated)	0.82 µM (active)	15.3%	–
CN1C(=O)/C(=C/c2cccc(Cl)c2)Sc2ccc(C(=O)N3CCOCC3)cc21	inactive	–	–
Cc1ccc(S(=O)(=O)N2CCCN(S(=O)(=O)c3ccc(C)cc3)CC2)cc1	inactive	-15.5%	–
CC(=O)N1CCN(C(=S)c2ccc(Cl)cc2)CC1	inactive	-11.3%	–
C=CCNC(=S)N1CCN(CCN=CC2=C(O)CC(c3cccs3)CC2=O)CC1 (configuration not stated)	inactive	17.2%	–
COc1cc(C2/C(=C(\O)c3ccc4c(c3)CC(C)O4)C(=O)C(=O)N2CC2CCCO2)cc(OC)c1OC (configuration not stated)	1.3 µM (active)	-16%	–
Cc1ccc2[nH]c3c(c2c1)CCN1C(=O)OC(C)(C)C31C (configuration not stated)	inactive	-17.1%	–
O=S(=O)(c1ccc(-c2ccccc2)cc1)N1CCCCC1	inactive	14.2%	–
COc1ccc(OC)c(CNC(=O)C2CCCN(c3ncnc4c3nc3n4CCCCC3)C2)c1 (configuration not stated)	2.31 µM (active)	-11.8%	–
CCOc1cc(C2C(C#N)=C(N)OC(C)=C2C(C)=O)cc(Br)c1O (configuration not stated)	8.2 µM (active)	–	–
O=C(O)c1ccc(CSc2nnc(-c3ccco3)o2)cc1	1.84 µM (active)	–	–
Cc1ccc(S(=O)(=O)N2CCN(S(=O)(=O)c3ccc(C)cc3)C3OCCOC32)cc1 (configuration not stated)	inactive	-0.0898%	–
OCC1(CCOc2ccccc2)CCN(Cc2ccccc2OC(F)F)CC1	inactive	9.07%	–
COc1ccc(N(C(=O)CNC(=O)c2cccs2)C(C(=O)NCC2CCCO2)c2ccccc2)c(OC)c1 (configuration not stated)	inactive	5.71%	–
COc1ccc(NC(=O)Cn2nnc(C(=O)NCCc3ccccc3)c2N)c(OC)c1	inactive	6.1%	–
CC1(C)OC(=O)CC1C(=O)NCc1ccccc1 (configuration not stated)	1.84 µM (active)	7.5%	–
O=C(CCOc1ccccc1)Nc1ccnn1C1CCN(C(=O)CCC(F)(F)F)CC1	inactive	–	–
COc1ccc(NC(=O)C2=CC(c3ccc(C)cc3)=NS(=O)(=O)N2C)cc1OC	inactive	-8.07%	–

Compound	Potency	cell number change	outcome
Cc1cc(C)cc(C(=O)Nc2ccc(NC(=O)c3cccs3)cc2)c1	inactive	17.7%	–
Cc1nc(C)n(C(C)CC(=O)O)n1 (configuration not stated)	inactive	-20%	–
CCOC(=O)N1CCN(C(=O)CCSc2ccc(Cl)cc2)CC1	inactive	-8.05%	–
COc1ccc(/C(C)=N/NC(=O)CNC(=O)c2cccnc2)cc1	inactive	7.78%	–
COc1cc2[nH]c(=O)n(Cc3ccc(C(=O)NC4CCCC4)cc3)c(=O)c2cc1OC	inactive	–	–
COc1ccc(S(=O)(=O)N2CCOC2CNC(=O)C(=O)NCc2ccncc2)cc1 (configuration not stated)	inactive	-15.1%	–
COc1cc(NC(C)=O)ccc1NC(=O)c1cc2ccccc2o1	inactive	11.3%	–
COc1ccc(NS(=O)(=O)c2cccc(C(=O)N/N=C(\C)c3ccc(-n4ccnc4)cc3)c2)cc1	inactive	11.3%	–
Cc1c(CCOC(=O)CC23CC4CC(CC(C)(C4)C2)C3)sc[n+]1CC(=O)c1ccccc1	inactive	-7.33%	–
CCN(c1ccccc1)S(=O)(=O)c1ccc2[nH]c(=O)[nH]c2c1	inactive	8.44%	–
CC(C)(C)Cc1nnc(NS(=O)(=O)c2ccccc2)s1	inactive	-0.602%	–
COc1ccc(-c2nc(CS(=O)(=O)CC(=O)NCc3cccc(Br)c3)c(C)o2)cc1	13 µM (active)	10.1%	–
CN=C1S/C(=C\c2ccc(Sc3ccc(Cl)cc3)o2)C(=O)N1C	inactive	–	–
CSc1ccc(S(=O)(=O)Nc2c(C)cccc2C)cc1	inactive	1.28%	–
COc1ccc(Br)cc1S(=O)(=O)NCCCN1CCOCC1	inactive	–	–
CCC(C)Sc1ccc([C@H]2N[C@@](Cc3ccccc3)(C(=O)OC)[C@H]3C(=O)N(C)C(=O)[C@@H]23)cc1 (some centres not stated)	inactive	17.3%	–
CCOc1ccc(CCNC(=O)c2nnn(CC(=O)Nc3c(C)cc(C)cc3C)c2N)cc1OCC	inactive	23.4%	–
NC(=O)c1ccc(NC(=O)C#Cc2ccccc2)cc1	inactive	–	–
COc1ccccc1CNC(=O)C1CCCN(S(=O)(=O)c2cnc[nH]2)C1 (configuration not stated)	inactive	23%	–
CCOc1ccc(NC(=O)C2C(c3ccccc3)C2(Cl)Cl)cc1 (configuration not stated)	16.4 µM (active)	-15.7%	–
Nc1nc(-c2ccccc2)c(-c2ccccc2)n1N	inactive	–	–
O=C(O)c1cc(-c2cccnc2)nc2ccc(Br)cc12	inactive	9.56%	–
CC(Nc1nc2ncn(Cc3ccccc3)c2c(=O)[nH]1)C(=O)O (configuration not stated)	inactive	-0.475%	–

Compound	Potency	cell number change	outcome
COc1ccccc1CNC(=O)CN(C)S(=O)(=O)c1ccc2c(c1)c(=O)n(C)c(=O)n2C	9.2 µM (active)	–	–
C=C(C)C1CC=C(C)/C(=N\NC(=O)CCC(=O)Nc2ccc(C)c(C)c2)C1 (configuration not stated)	inactive	1.45%	–
CCCCN1C(=O)/C(=c2\sc3nc(=O)c(-c4ccccc4)nn3c2=O)c2ccccc21	inactive	-10.9%	–
COc1ccccc1Nc1ccc([N+](=O)[O-])cn1	inactive	25.6%	–
C=CCN(C(=O)c1csnn1)C(C(=O)NC1CCCC1)c1c(F)cccc1Cl (configuration not stated)	9.2 µM (active)	0.427%	–
CCOC(=O)c1ccc(CNC(=O)C(Cc2c[nH]c3ccccc23)NC(C)=O)o1 (configuration not stated)	inactive	–	–
Cn1c2ccccc2c(=O)c2c(=O)n(-c3ccccc3)c(-c3ccc(C(C)(C)C)cc3)nc21	inactive	8.74%	–
O=S(=O)(N/N=C/c1cn(Cc2ccccc2)c2ccccc12)c1ccccc1	inactive	-19.2%	–
CC(=O)c1ccc(OCCCC(=O)Nc2cccc(S(=O)(=O)N3CCCCC3)c2)cc1	inactive	-10.4%	–
Cn1c(=O)c2c(nc(CN3CCN(C(=O)c4ccco4)CC3)n2Cc2ccccc2)n(C)c1=O	inactive	–	–
CCCNC(=O)c1ccc(N2CCC3(CC2)CC(c2cccc(Br)c2)=NO3)c(NC(=O)c2cccc(C)c2)c1	inactive	-6.01%	–
CC(CNC(=O)CCC(=O)N1CCOc2ccc(Cl)cc21)c1ccccc1 (configuration not stated)	0.92 µM (active)	-20.2%	–
Cc1ccc2[nH]c(=O)c(CN(CC3CCCO3)C(=S)Nc3ccccc3)cc2c1 (configuration not stated)	inactive	-9.29%	–
CCOC(=O)c1c(-c2ccccc2)csc1NC(=O)/C(C#N)=C/c1ccc(OC)c(OC)c1	inactive	-0.159%	–
CCN(CC)C(=O)CSc1nc(-c2cccs2)cc(-c2cccs2)c1C#N	14.6 µM (active)	-14%	–
CC1CCN(CC(=O)Nc2nc(-c3ccccc3)cs2)CC1	inactive	10.6%	–
COc1ccc(C(=O)C[n+]2cccc(C)c2)cc1	inactive	11.3%	–
COC(=O)[C@@H](NC(=O)NCc1cccc(OC)c1)C(C)C	inactive	-13.3%	–
O=C(CSc1nnnn1C1CCCCC1)Nc1ccc(F)cc1	inactive	-9.49%	–
COc1ccc(CCNS(=O)(=O)c2ccc(Br)cc2)cc1OC	inactive	-6.93%	–
Cc1noc(C)c1COc1ccc(C(=O)NNC(=O)c2ccccc2)cc1	inactive	2.9%	–
O=C(CSc1ncn[nH]1)Nc1cc(S(=O)(=O)N2CCCC2)ccc1Cl	inactive	–	–
CCC1CN(C(=O)N2CCC(C(=O)NCCc3ccccc3)CC2)c2ccccc2O1 (configuration not stated)	inactive	-2.95%	–

Compound	Potency	cell number change	outcome
CSCCC(NC(=O)c1ccco1)C(=O)N(C)CC(=O)Nc1c(Cl)cccc1Cl (configuration not stated)	inactive	–	–
COc1ccccc1C(=O)Nc1ccc(Br)cc1C	inactive	6.15%	–
CC1CN(C(=O)c2cc3c(=O)n4ccccc4nc3n2C)CC(C)O1 (configuration not stated)	inactive	15.1%	–
O=C(Cn1nnc2ccccc21)C1CC1	inactive	7.3%	–
COC(=O)COc1ccc(S(=O)(=O)Nc2ccc(C(N)=O)cc2)cc1	inactive	10.2%	–
CC1=C(C)CC(C(=O)NCCc2ccccc2)C(C(=O)O)C1 (configuration not stated)	6.51 µM (active)	–	–
CC(=O)Nc1ccc(S(=O)(=O)Nc2c(NC3CCCCC3)c3ccccc3oc2=O)cc1	inactive	-18%	–
CCOC(=O)CN(C(=O)CSc1nnc(CNc2ccc(C)cc2C)n1CC)c1ccccc1	inactive	-14.6%	–
CN(C)CCCNc1oc(-c2cccc(Cl)c2)nc1C#N	23.1 µM (active)	5.97%	–
COC(=O)c1ccc(Cl)c(NC(=O)CN2CCN(Cc3ccccc3)CC2)c1	inactive	2.04%	–
COc1cccc(NC(=O)CN(C)C(=O)CSc2ccc3c(c2)OCCO3)c1	inactive	2.81%	–
COCCC(=O)N1CCC(Oc2ccc(C(=O)NCc3cc(C)n(C)n3)cc2)CC1	inactive	-14.5%	–
NC(=O)CNC(=O)c1cccc(Cl)c1	inactive	1.9%	–
CC1(C(=O)NC2CCCCCC2)CCC(=O)N1Cc1ccc2c(c1)OCO2 (configuration not stated)	inactive	-18.4%	–
CCOc1cc(C(=O)OCC(=O)N(C)c2ccccc2)cc(OCC)c1OCC	inactive	9.01%	–
Cc1ccc(CNC(=O)c2cc(C3CC3)nc3c2cnn3C(C)C)cc1	inactive	-11.5%	–
Cc1cccc(NC(=O)C(c2ccccc2Cl)N2CCOCC2)c1 (configuration not stated)	inactive	14.2%	–
COc1ccc(COC(=O)c2cccc(S(=O)(=O)N3CCCC3)c2)cc1F	–	-0.63%	inactive [at 0.369 µM]
CC(C)(C)c1ccc(-n2ncc3c2CCCC3NC(=O)CCn2cncn2)cc1 (configuration not stated)	3.66 µM (active)	-29.9%	–
CCOC(=O)c1ccccc1NC(=S)N1CCC(C)CC1	inactive	-4.08%	–
CCCCCC(=O)Nc1cc(N(C)C)nc2ccccc12	inactive	6.14%	–
O=C(O)c1ccc(-n2ccnc2)c([N+](=O)[O-])c1	inactive	9.03%	–
